The results in this text go back to PubChem BioAssay AID489028 (Sanford-Burnham Center for Chemical Genomics, 2010).

Out of some 10,000 compounds screened, about 5,600 (56%) were called active. So high a share suggests a set chosen from earlier hits. These entries were drawn from the full list. Values without a mark were called inactive. No stated cut-off is given here; in the data, active means inhibition above about 40%; inactive means the rest.

A word on the inhibition: it is the drop in the measured response relative to a control, in per cent.

The target of this assay is Protein Mdm4 (Homo sapiens) + E3 ubiquitin-protein ligase Mdm2 (Homo sapiens) (UniProt O15151+Q00987). Put plainly: inhibition of human Mdm2/MdmX pairing – luminescence, single concentration, confirmation (AID 489028). Particulars: Mdm2-MdmX binding, luminescent assay; at 8 µM; active compounds read high.
Protein Mdm4 (Homo sapiens) + E3 ubiquitin-protein ligase Mdm2 (Homo sapiens), sequence (O15151 whole entry, looked up): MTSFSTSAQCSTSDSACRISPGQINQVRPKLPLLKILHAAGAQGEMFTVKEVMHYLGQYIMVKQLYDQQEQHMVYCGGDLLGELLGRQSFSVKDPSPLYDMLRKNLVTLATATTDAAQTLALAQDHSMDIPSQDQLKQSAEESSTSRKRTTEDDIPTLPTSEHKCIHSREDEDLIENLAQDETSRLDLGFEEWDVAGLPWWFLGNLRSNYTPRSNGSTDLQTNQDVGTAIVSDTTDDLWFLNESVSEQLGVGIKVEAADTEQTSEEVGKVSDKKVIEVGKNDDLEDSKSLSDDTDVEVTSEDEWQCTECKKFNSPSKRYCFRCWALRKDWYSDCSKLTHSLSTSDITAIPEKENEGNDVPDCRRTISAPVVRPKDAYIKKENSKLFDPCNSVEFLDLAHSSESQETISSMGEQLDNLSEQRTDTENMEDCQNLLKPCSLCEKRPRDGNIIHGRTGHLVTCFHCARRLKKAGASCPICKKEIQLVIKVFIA
Protein Mdm4 (Homo sapiens) + E3 ubiquitin-protein ligase Mdm2 (Homo sapiens), sequence (Q00987 whole entry, looked up): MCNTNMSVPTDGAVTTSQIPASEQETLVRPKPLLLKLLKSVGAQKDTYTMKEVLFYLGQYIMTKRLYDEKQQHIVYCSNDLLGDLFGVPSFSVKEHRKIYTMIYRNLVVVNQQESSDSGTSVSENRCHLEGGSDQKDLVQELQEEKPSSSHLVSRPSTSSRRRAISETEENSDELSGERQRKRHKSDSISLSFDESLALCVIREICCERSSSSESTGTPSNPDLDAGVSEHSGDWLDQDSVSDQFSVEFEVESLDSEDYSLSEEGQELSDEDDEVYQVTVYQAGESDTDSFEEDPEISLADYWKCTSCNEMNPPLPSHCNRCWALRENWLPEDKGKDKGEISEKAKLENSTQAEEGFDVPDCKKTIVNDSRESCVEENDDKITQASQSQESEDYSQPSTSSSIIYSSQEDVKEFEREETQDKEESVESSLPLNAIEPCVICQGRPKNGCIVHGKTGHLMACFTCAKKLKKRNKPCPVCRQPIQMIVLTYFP
As to `CCOC(=O)c1c(-c2ccc(C)cc2C)csc1NC(=O)CSc1nnnn1C`, the inhibition was 51% (active).
As for `Cc1c(CN2CCC(CO)(CCOc3ccccc3)CC2)[nH]c2ccc(Cl)cc12`, the inhibition was 75.5% (active).
The value for `COc1cc(SC)ccc1C(=O)Nc1nc(C)cs1` was 57.5% (active).
As to `CC1=C/C(=N\OS(=O)(=O)c2ccccc2)C=CC1=O`, the inhibition was 45.8% (active).
The value for `CC(C)(C)CC(C)(C)NCC(O)COCCOc1ccc(Br)cc1` (stereo not given) was 51.1% (active).
The value for `CN(C)c1ccc(-n2cccc2/C=C2/SC(=Nc3ccc(F)cc3)NC2=O)cc1` was 12.6%; that for `CCN1/C(=C\c2ccc3ccccc3[n+]2CC)Sc2cc(C)ccc21` was 78.1% (active).
For the molecule `COC(=O)Cc1[nH]n(-c2nc3ccccc3s2)c(=O)c1C(C)=Nc1ccc(OC)cc1`, the inhibition was 89.3% (active).
For the molecule `COc1ccc(CNc2nc(NCc3ccc(OC)cc3)c3ncn(C4CCCC4)c3n2)cc1`, the inhibition is 45.4% (active).
The value for `COc1ccc(-c2nc3cc(C)ccn3c2NC2CCCCC2)cc1SC1CCCCC1` was 19.9%; that for `Cc1cc2oc3ccc(NCCC4CCCN4C)cc3c(=O)c2cc1C` (stereo not given) was 1.8%; that for `CCOC(=O)/C=C/C(=O)OCC(=O)NC(c1ccccc1)c1ccccc1` was 74.5% (active).
Under `Cc1ccc2occ(/C=N/NC(=O)c3ccccc3C)c(=O)c2c1` stands 65.8% (active).
The value for `CCc1nn(-c2cc(Oc3cccc4ccccc34)nc(-c3ccccc3)n2)c(N)c1C#N` was 13.9%.
For `C=C(C)COc1ccc(-c2n[nH]c(C)c2-c2ccccc2)c(O)c1`, the inhibition is 2.2%.
As to `Cc1ccc(C)c(N2CCN(C(=O)CCCCCn3c(=S)[nH]c4ccc(N5CCOCC5)cc4c3=O)CC2)c1`, the inhibition was 43.1% (active).
With `N/C(=N\OC(=O)c1ccc2c(c1)OCO2)c1ccc(Br)cc1`, the inhibition is 40.2% (active).
Under `Cc1cccc(CS(=O)(=O)c2ncc(Cl)c(C(=O)Nc3ccc(F)cc3)n2)c1` stands 75.5% (active); under `CCNC(=O)c1c(O)c2cccc3c2n(c1=O)CC3`, 75.1% (active).
The value for `Fc1ccc(CNc2nc3ccccc3n3nnnc23)cc1` was 9.85%; that for `Cc1ccc2sc(N(CCN(C)C)C(=O)/C=C/c3cccs3)nc2c1C` was 4.55%.
Turning to `O=C1Nc2cc(C(=O)N3CCC(N4CCCCC4)CC3)ccc2S/C1=C\c1ccccc1`, the inhibition is 27.8%.
Under `Cc1ccc(-c2cn3cc(C)ccc3n2)cc1` stands 81.3% (active); under `Cc1nc(N2CCN(c3ccccn3)CC2)c2c(C)c(C(=O)Nc3ccc(F)c(Cl)c3)sc2n1`, 34.2%; under `COc1cc([N+](=O)[O-])ccc1NC(=O)COC(=O)CCOc1ccc(C)cc1`, 21.9%.
The value for `Cn1c(=O)n(C)c2cc(C(=O)Nc3ccc4c(c3)OCO4)ccc21` was 47.6% (active).
As to `CS(=O)(=O)N(CC(O)Cn1c2ccccc2c2ccccc21)c1cccc2ccccc12` (stereo not given), the inhibition was 15.5%.
Under `Cc1ccsc1C(=O)OCC(=O)c1cc(C)n(CC2CCCO2)c1C` (stereo not given) stands 94.5% (active); under `COc1cc(OC)c2c(-c3cccc(-c4cccc(N)c4)c3)cc(=O)oc2c1`, 52.7% (active).
Under `Cc1ccc(-c2nc3ccccc3[nH]2)cc1NC(=O)c1sc2ccccc2c1Cl` stands 57.4% (active); under `CC[C@]1(C(=O)OC)[C@H]2C(=O)N(Cc3ccccc3)C(=O)[C@H]2[C@H]2CN=C(SCc3ccc(Cl)cc3)N21`, 99.7% (active); under `CN1CCN(C2Cc3ccc(Cl)cc3Sc3ccc(F)cc32)CC1` (stereo not given), 27.8%.
As for `COc1cccc2sc(N(CCCN(C)C)C(=O)CCS(=O)(=O)c3ccccc3)nc12`, the inhibition is 48% (active).
For `Cc1cccc2sc(N(CCCN(C)C)C(=O)CCS(=O)(=O)c3ccccc3)nc12`, the inhibition is 52% (active).
On to `CCOc1ccccc1NC(=O)Cn1nnc(C(=O)NCc2cccs2)c1N`, for which the inhibition is 52.7% (active).
Consider `CCOC(=O)c1c(-c2ccc(C)cc2)csc1/N=C(\C)C1=C(O)c2ccccc2C1=O`, for which the inhibition is 28.7%.
`O=C(/C=C/c1ccccc1)Nc1nnc(SCC(=O)c2ccc3ccccc3c2)s1`: the inhibition is 2.95%.
The value for `O=C(Nc1nnc(-c2ccccc2)o1)c1cc(-c2cccs2)nc2ccccc12` was 29.7%; that for `CC(=O)c1ccc(S(=O)(=O)N2CCN(C(=O)/C=C/c3ccc4ccccc4n3)CC2)cc1` was 71.5% (active).
`Cc1cccc(N(C)C(=O)c2cc3c(=O)[nH]c4ccc(C)cc4c3s2)c1`: the inhibition was 73.5% (active).
As for `O=C(Nc1ccc(-c2csc(Nc3cccc(C(F)(F)F)c3)n2)cc1)c1cccc(C(F)(F)F)c1`, the inhibition is -10.4%.
As for `CN(C)CCCN(C(=O)c1ccc(S(=O)(=O)N2CCCCCC2)cc1)c1nc2ccc(Br)cc2s1`, the inhibition is 21.9%.
In the case of `CCCCNc1c(-c2cccc(Sc3ccc(OC)cc3)c2)nc2ccccn12`, the inhibition is -9.4%.
Under `O=C(CCCN1C(=O)/C(=C/c2ccco2)SC1=S)Nc1ccccc1` stands 70.8% (active); under `CCCC(=O)Nc1ccc(C(=O)N/N=C/c2ccc[nH]2)cc1`, 6.9%.
Turning to `Cn1c(C(=O)NCCCN2CCN(c3cccc(Cl)c3)CC2)cc2c(=O)n(C)c3ccccc3c21`, the inhibition was 37.8%.
As for `CC(=O)Nc1ccc(NC(=O)C(C)OC(=O)c2ccccc2C(=O)c2ccc(Cl)c([N+](=O)[O-])c2)cc1` (stereo not given), the inhibition was 84.5% (active).
With `COc1cc2[nH]c(=S)n(Cc3ccc(F)cc3)c(=O)c2cc1OC`, the inhibition was 15.8%.
Consider `Cc1nnc(N/N=C/c2ccccn2)[nH]c1=O`, for which the inhibition was 86.6% (active).
The value for `O=C(/C=C/c1ccc(Cl)c([N+](=O)[O-])c1)c1ccc(O)cc1` was 85.4% (active); that for `CCN1CCN(c2ccc(S(=O)(=O)N3CCCCC3)cc2NC(=O)Cc2c(Cl)cccc2Cl)CC1` was 30.6%.
For `Cc1cccc(Nc2ccccc2C(=O)NCc2ccco2)c1C`, the inhibition is 43.1% (active).
Take `COc1ccccc1/C=N\Nc1cc(C)nc(-n2nc(C)cc2C)n1`: the inhibition is 31.1%.
As for `O=C(CCCCCn1c(=S)[nH]c2cc3c(cc2c1=O)OCO3)N1CCN(c2ccc(F)cc2)CC1`, the inhibition is 36.2%.
Take `Cc1cc(C(=O)COC(=O)CNC(=O)c2ccc(F)cc2)c(C)n1Cc1ccco1`: the inhibition is 72.7% (active).
On to `O=C(Nc1ccc(Cl)cc1)Nc1nnc(/C=C/c2ccccc2)s1`, for which the inhibition was 81.4% (active).
For the molecule `CC(C)(C)Nc1nc(-c2ccccn2)nc2ccccc12`, the inhibition is 85.5% (active).
The value for `COc1ccccc1C1C2=C(COC2=O)Nc2cc3c(cc21)OCO3` (stereo not given) was 62.8% (active); that for `COc1ccc2sc(-c3ccc(S(C)(=O)=O)cc3)c(C#Cc3cncn3C)c2c1` was 60.5% (active).
`COc1c(C)c2c(c(O)c1C/C=C(\C)CCC(=O)O)C(=O)OC2`: the inhibition was 80.7% (active).
Consider `C=CCC[C@@H](Cc1ccc(F)cc1)C(=O)OC[C@H](Cc1c[nH]c2ccccc12)NC(=O)[C@@H](CC=C)CC(=O)N(CCO)Cc1ccccc1`, for which the inhibition is 21.8%.
The value for `COc1ccc(-c2nc(-c3ccccc3)no2)c(OC)c1` was 50.4% (active); that for `CCCCCCC(=O)N(O)C1CC(=O)N(c2ccccc2)C1=O` (stereo not given) was 27.3%; that for `CCCCC(O)(CCCC)C(=O)NN(C(=O)CCl)c1ccccc1` was 57.1% (active).
The value for `COc1ccc(OC)c(NC(=O)c2sc3nc(C)cc(C)c3c2N)c1` was 15.5%.
In the case of `Cc1cccc([C@@H]2[C@@H]3C(=O)N(Cc4ccccc4)C(=O)[C@@H]3[C@]3(C)C(=O)N(c4ccc(Br)cc4)C(=O)N23)c1`, the inhibition was 24.9%.
On to `CCOc1ccc(C(C)=O)cc1COC(=O)c1cnc(Cl)c(Cl)c1`, for which the inhibition was 19%.
The value for `O=C1N/C(=C/c2cccn2-c2ccccc2)C(=O)N1c1cccc(Cl)c1` was 59.4% (active); that for `CSc1nc(-c2ccccc2)nc(C(Cl)Cl)n1` was 98.6% (active).
For `CCCCCCCCCCOC(=O)Cn1c(COc2ccc(C)cc2)[n+](C)c2ccccc21`, the inhibition was 74.3% (active).
For the molecule `CCOc1ccc(S(=O)(=O)Nc2cccc(C(=O)NCC3(N4CCCCC4)CCCCC3)c2)cc1`, the inhibition is 78.6% (active).
Under `O=C(CCNC(=O)c1ccc(Cl)cc1)NC1CCCc2ccccc21` (stereo not given) stands 57.9% (active).
The value for `O=C(CSc1nc(Nc2ccccc2)nc(N2CCOCC2)n1)Nc1cc(Cl)ccc1O` was 35%; that for `CCN1CCN(CCNC(=O)c2ccc(/C=C3/Sc4ccccc4N(Cc4cccc(C)c4)C3=O)cc2)CC1` was 81.8% (active); that for `O=C(/C=C/c1ccc(Cl)c([N+](=O)[O-])c1)c1cccnc1` was 66.7% (active).
Regarding `CC[C@]1(C(=O)OC)[C@H]2C(=O)N(Cc3ccccc3)C(=O)[C@H]2[C@H]2CN=C(SCc3ccccc3)N21`, the inhibition was 70% (active).
The value for `N#Cc1c(N)nc2c3c(sc(=N)c2c1N)NC(=O)CC3c1ccccc1Cl` (stereo not given) was 2.45%; that for `Nc1cccc(-c2cc(-c3ccccc3)nc(-c3cccc(N)c3)n2)c1` was 9.85%.
Under `COc1ccc(-c2cc(C(F)(F)F)nc(S(C)(=O)=O)n2)cc1OC` stands 56.1% (active); under `Cc1nnc(NC(=O)Nc2ccc(Cl)c(Cl)c2)s1`, 86.5% (active).
For `CC[C@]1(O)CC2CN(CCc3c([nH]c4ccccc34)[C@@](C(=O)OC)(c3cc4c(cc3OC)N(C=O)[C@H]3[C@@](O)(C(=O)OC)[C@H](OC(C)=O)[C@]5(CC)C=CCN6CC[C@]43[C@@H]65)C2)C1` (stereo not given in full), the inhibition is 58.4% (active).
The value for `CC(C)(C)OC(=O)N1CCC(NC(=O)c2[nH]cnc2C(=O)N[C@@H](Cc2ccccc2)C(=O)OCc2ccccc2)CC1` was -8%; that for `COc1cc(NS(=O)(=O)c2ccc3ccccc3c2)c2ncccc2c1` was 88.3% (active).
The value for `COc1ccc(C(C(=O)NC2CCCCC2)N(C(=O)CCl)c2ccccc2Cl)cc1` (stereo not given) was 100% (active).
Turning to `C=C(C)C(=O)O[C@H]1C/C(C)=C\C(=O)/C=C(\C)[C@H](O)[C@@H]2OC(=O)C(=C)[C@@H]21`, the inhibition was 56.6% (active).
Under `O=C(Nc1ccccc1Cl)/C(Cl)=C(\Cl)S(=O)c1ccccc1` (stereo not given) stands 100% (active); under `COc1cccc(NC(=O)[C@H](Cc2c[nH]c3ccccc23)NC(=O)[C@@H]2Cc3ccccc3CN2)c1`, 76% (active).
With `COc1ccc(C(=O)NC(=S)NNC(=O)CCc2ccccc2)cc1`, the inhibition was 4.55%.
Under `Cc1ccc(C(=O)N/C(=C/c2ccc(-c3cccc([N+](=O)[O-])c3)o2)C(=O)NCCCN(C)C)cc1` stands 49.5% (active).
As for `O=C(NC(Nc1nc2ccc([N+](=O)[O-])cc2s1)(C(F)(F)F)C(F)(F)F)c1ccccc1`, the inhibition is 98.5% (active).
